Nrf2 inh = blocks Nrf2 signaling. A549 ARE-Fluc reporter, luciferase luminescence, 18-24 h. Potency, µM (titrated, usually from 46 µM), actives largely listed as inhibitors. 2.1% of 360,000 active. AID 504444; note: nearly all actives have a fitted effect of over 60% in size
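In this cell-based qHTS, ARE-driven firefly luciferase in A549 cells reports Nrf2 activity; the luminescent signal after BugLite lysis is the measured value, with a prior CellTiter-Fluor read for cell health.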
ELG1 repair inh = inhibitors of ELG1-dependent DNA repair in HEK293T cells | HEK293T ELG1-luciferase reporter, luminescence, 16 h; DNA damage induced by 5-fluorouridine | Potency, µM (doses to about 46.1 µM), hits mostly inhibitors | 2.3% of 330,000 active | AID 504467; note: nearly all actives have a fitted effect of over 55% in size
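5-Fluorouridine DNA damage + compound/DMSO, 2,000 cells/well, 16 h, 37 °C/5% CO2. ONE-Glo, 30 min RT, luminescence. Readout = decrease in reporter signal.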
IDH1 R132H inh = inhibitors of human mutant IDH1 R132H; IDH1-R132H enzyme, NADPH consumption, diaphorase/resazurin fluorescence; AID 602179; 0.093% of 390,000 active; Potency, µM (titrated, usually from 76.6 µM), most hits filed as inhibitors; note: nearly all actives have a fitted effect of over 65% in size
Target sequence (O75874 whole entry R132H, stated change not applied): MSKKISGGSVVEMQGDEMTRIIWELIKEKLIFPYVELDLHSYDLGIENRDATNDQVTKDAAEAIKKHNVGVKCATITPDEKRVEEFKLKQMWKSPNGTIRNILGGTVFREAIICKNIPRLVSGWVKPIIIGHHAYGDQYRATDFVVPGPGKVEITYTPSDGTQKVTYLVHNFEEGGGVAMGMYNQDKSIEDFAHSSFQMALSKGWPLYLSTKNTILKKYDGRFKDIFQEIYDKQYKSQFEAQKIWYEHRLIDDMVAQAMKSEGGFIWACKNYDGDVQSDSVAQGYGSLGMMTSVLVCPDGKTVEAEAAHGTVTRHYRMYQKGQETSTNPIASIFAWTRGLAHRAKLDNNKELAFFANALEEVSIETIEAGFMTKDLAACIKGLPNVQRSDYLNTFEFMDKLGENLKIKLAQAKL
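IDH1-R132H (0.5 ug/mL) preincubated 30 min with compound, then NADPH (0.016 mM) and alpha-KG (2 mM) added; 80 min at RT, pH 7.5. Remaining NADPH coupled via diaphorase/resazurin to fluorescence (540/590 nm); concentration-response curves normalized to no-enzyme control.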
A549 tox = counter-screen for Nrf2 inhibitors: cytotoxicity in A549 cells; A549 ARE-Fluc cells, CellTiter-Fluor viability, 18-24 h; Potency, µM (top dose mostly 46 µM), usual class: inhibitors; 0.16% of 390,000 active
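A549 ARE_Fluc cells in 5% FBS OPTI-MEM were exposed to compounds in concentration-response for 18-24 h at 37 deg C. Viability was read by CellTiter-Fluor fluorescence (Ex 405/Em 525) after 30 min, before the luciferase read.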
Nrf2 activator = activators of Nrf2 (ARE) signaling | 0.31% of 410,000 active | AREc32 ARE-luciferase reporter (MCF7-derived line), luminescence, 24 h | Potency, µM (titrated, usually from 46.1 µM), actives largely listed as activators; note: nearly all actives have a fitted effect of over 65% in size
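Luminescent ARE reporter assay in AREc32_Fluc cells: overnight plating at 37 deg C, 24 hr compound incubation, Steady-Glo added, 30 min RT before reading.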
ELG1 FLuc counter = luciferase inhibition in cell-free luciferin readout for ELG1 hits | shares compounds with ELG1 repair inh | 3% of 350 active | AID 624247 | cell-free firefly luciferase luminescence counter-screen, ViewLux | Potency, µM (highest dose often 46.1 µM), hits mostly inhibitors
ELG1-Luc inh = confirmation of human ELG1-dependent DNA repair inhibitors | shares compounds with ELG1 repair inh | AID 624248 | Potency, µM (doses to about 46.1 µM), actives largely listed as inhibitors | HEK293T ELG1-luciferase levels, luminescence; cells co-treated with 5-fluorouridine | 68% of 670 active; note: nearly all actives have a fitted effect of over 55% in size
ELG1 MMS Luc = inhibits ELG1-dependent repair under MMS stimulation in HEK293T cells; AID 624249; HEK293T luciferase-tagged ELG1 level, MMS stimulated; 53% of 670 active; shares compounds with ELG1 repair inh; Potency, µM (highest dose often 46.1 µM), usual class: inhibitors; note: nearly all actives have a fitted effect of over 60% in size
ELG1 5-FU = confirmation of ELG1 repair inhibitors: viability with 5FU | shares compounds with ELG1 repair inh | cell viability with 5-FU, ELG1-dependent repair | Potency, µM (highest dose often 46.1 µM), actives largely listed as cytotoxic | 670 tested, under 10 active | AID 624250;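 note: ELG1-luc HEK293T cells cotreated with 5-fluorouridine at 10 µM final; viability measured 16 h after compound addition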
ELG1 MMS viab = confirmation of ELG1 repair inhibitors: viability with MMS | 33% of 670 active | Potency, µM (series often up to 46.1 µM), actives largely listed as cytotoxic | shares compounds with ELG1 repair inh | Cell viability with MMS, ELG1-dependent DNA repair;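 note: ELG1-luc HEK293T cells co-treated with 10 µM MMS; viability read 16 h after compound addition; nearly all actives have a fitted effect of over 60% in size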
Cell viab unstim = unstimulated viability counter-screen for ELG1 repair hits | Potency, µM (highest dose often 45.9 µM), usual class: cytotoxic | shares compounds with ELG1 repair inh | AID 624252 | 8% of 900 active | cell viability counter-screen, unstimulated, luminescence;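 note: compound exposure lasted 16 hours before reading; nearly all actives have a fitted effect of over 55% in size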
FLuc biochem = firefly luciferase inhibition counter-screen | shares compounds with ELG1 repair inh | purified firefly luciferase, luminescence counter-screen | Potency, µM (doses to about 57.5 µM), usual class: inhibitors | 10% of 350 active | AID 624253
Numbers stand for hits; - = inactive; ? = inconclusive; . = not tested or not shown. Rows were chosen to be rich in hits. Some 3.8% of all compounds tested hit in one or more screens of this group. Calls come from the whole dose curve; as a rule, active = well fitted curve in the direction sought with a large enough effect; inconclusive = small, poorly fitted or top-dose-only effect, or another doubt; inactive = no such curve, though single readings can be large; an effect the other way counts as inactive or inconclusive.

SMILES | Nrf2 inh | ELG1 repair inh | IDH1 R132H inh | A549 tox | Nrf2 activator | ELG1-Luc inh | ELG1 MMS Luc | ELG1 5-FU | ELG1 MMS viab | Cell viab unstim | others
CC(C)(C)OC(=O)NCc1ccc(NC(=O)c2nc[nH]c2C(=O)NCCCCNC(=O)c2[nH]cnc2C(=O)Nc2ccc(CNC(=O)OC(C)(C)C)cc2)cc1 | ? | 0.92µM | - | - | - | 1.1µM | 1.3µM | - | ? | ? | ELG1 FLuc counter=?;FLuc biochem=-
COc1ccc([N+](=O)[O-])cc1NS(=O)(=O)c1ccc(C)cc1 | - | - | - | - | - | . | . | . | . | .
N#Cc1ccc(-c2cccs2)nc1SCc1ccc(Cl)cc1Cl | - | . | - | - | - | . | . | . | . | .
O=c1c2ccccc2oc2c1ccc1ccccc12 | ? | ? | - | - | ? | . | . | . | . | -
Cc1cc(CSc2ccccc2)ccc1NC(=O)COc1ccccc1 | ? | - | - | - | - | . | . | . | . | .
Cc1csc2ncnc(NCCc3ccccn3)c12 | - | 1.46µM | - | - | - | ? | 1.58µM | - | 2.23µM | ?
CCOc1cc(N2CCOCC2)c(OCC)cc1NC(=O)c1nn(CC)c(=O)c2ccccc12 | - | 2.31µM | - | - | - | 2.23µM | 14.1µM | - | ? | ?
c1ccc2c(N3CCCCC3)nc(N3CCCC3)nc2c1 | - | ? | - | - | - | . | . | . | . | .
CCOc1cc(/C=N/Nc2cc(C)nc(-n3nc(C)cc3C)n2)ccc1O | ? | 2.6µM | - | - | - | 6.3µM | ? | ? | ? | ?
CC1CCc2nc(N)c(C#N)c(-c3cccnc3)c2C1 (stereo not drawn) | ? | 1.16µM | - | - | - | 1.58µM | 14.1µM | - | 22.3µM | -
CN=C1SC(CC(=O)Nc2ccccc2F)C(=O)N1/N=C/c1ccc(O)c(OC)c1 (stereo not drawn) | ? | 2.91µM | - | - | - | 14.1µM | - | ? | - | ?
COc1cc(Cl)c(C)cc1NC(=O)CN(C)Cc1cccc(OC)c1OC | ? | 2.6µM | - | - | - | 25µM | 16µM | - | 14µM | ?
CCn1c(=O)n(CC)c2cc(S(=O)(=O)N3CCCCC3)c(C)cc21 | - | ? | - | - | - | . | . | . | . | - | ELG1 FLuc counter=-;FLuc biochem=-
Cc1ccc(NC2=C(N3CCCCC3)C(=O)c3ccccc3C2=O)cc1 | - | - | - | - | - | . | . | . | . | .
O=C(Nc1ccncc1)C1CC1c1ccccc1 (stereo not drawn) | ? | 0.146µM | - | - | - | ? | 14.1µM | - | 15.8µM | - | ELG1 FLuc counter=-;FLuc biochem=-
COc1cccc(C2c3c(ncn(-c4cccnc4)c3=N)Oc3ccc4ccccc4c32)c1 (stereo not drawn) | - | . | . | - | . | . | . | . | . | .
CCCNC(=O)Cn1c(SCc2ccccc2C)nc2ccncc21 | - | . | . | - | . | . | . | . | . | .
Cc1c(C(=O)Nc2nccs2)oc2ccc(Br)cc12 | ? | ? | - | ? | - | . | . | . | . | -

Screening data (PubChem BioAssay)
